High-throughput results (PubChem BioAssay)
Rows were chosen to be rich in hits. Some 28% of all compounds tested hit in one or more screens of this group.
CYP2C19 act: increases human CYP2C19 enzyme activity; activation factor at 5 µM; P33261; 96,000 tested, under 10 active; recombinant CYP2C19, luciferin-H EGE luminescence; active compounds read high; 0 = fully inhibited enzyme, 1 = untreated enzyme; AID 1025;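 active = activation factor of at least 2 at 5 µM in the primary screen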;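 also: 0 = wells with 2.5 mM tranylcypromine and 1 = vehicle-only wells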
CYP2C9 act: activators of human CYP2C9. AID 1024. P11712. hit rate 1.4% among 96,000. recombinant CYP2C9, luciferin-H conversion, luminescence; active compounds read high; factor 1 = untreated enzyme, 0 = blocked. activation factor at 5 µM;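 active = activation factor of 2 or more for CYP2C9 at a 5 µM dose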;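 also: 0 = sulfaphenazole-blocked wells and 1 = vehicle-only wells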
CYP2C9 inhib: inhibitors of human CYP2C9. P11712. hit rate 20% among 96,000. AID 777. CYP2C9 Supersomes, luciferin-H conversion, luminescence. inhibition, % at 5 µM;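 active = blocking of liver enzyme CYP2C9 beyond about 50% at 5 µM, limit read from the data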
CYP2C19 inhib: blocks human cytochrome P450 2C19; P33261; AID 778; CYP2C19 Supersomes, luciferin-H EGE luminescence, 30 min; hit rate 21% among 96,000; inhibition, % at 5 µM;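 active = CYP2C19 inhibition above a set limit at 5 µM in the primary screen, cut at about 50% in these data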;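 also: plate controls were negative control wells for no effect and 2.5 mM tranylcypromine positive control for full effect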
PTK2B oligo ant: Pyk2 (human) oligomerization antagonism | Q293 cells, Pyk2 FERM NanoBiT luminescence; active compounds read low | z-score (the deposit names both 25 µM and 10 µM) | hit rate 0.83% among 99,000;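 active = Z-score of -3 or lower, scaled per plate to the spread of control and sample wells; inactive = z-score above -3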;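 also: negative z-score means lost luminescence so less FERM oligomerization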
Target sequence (Q14289 whole entry, looked up): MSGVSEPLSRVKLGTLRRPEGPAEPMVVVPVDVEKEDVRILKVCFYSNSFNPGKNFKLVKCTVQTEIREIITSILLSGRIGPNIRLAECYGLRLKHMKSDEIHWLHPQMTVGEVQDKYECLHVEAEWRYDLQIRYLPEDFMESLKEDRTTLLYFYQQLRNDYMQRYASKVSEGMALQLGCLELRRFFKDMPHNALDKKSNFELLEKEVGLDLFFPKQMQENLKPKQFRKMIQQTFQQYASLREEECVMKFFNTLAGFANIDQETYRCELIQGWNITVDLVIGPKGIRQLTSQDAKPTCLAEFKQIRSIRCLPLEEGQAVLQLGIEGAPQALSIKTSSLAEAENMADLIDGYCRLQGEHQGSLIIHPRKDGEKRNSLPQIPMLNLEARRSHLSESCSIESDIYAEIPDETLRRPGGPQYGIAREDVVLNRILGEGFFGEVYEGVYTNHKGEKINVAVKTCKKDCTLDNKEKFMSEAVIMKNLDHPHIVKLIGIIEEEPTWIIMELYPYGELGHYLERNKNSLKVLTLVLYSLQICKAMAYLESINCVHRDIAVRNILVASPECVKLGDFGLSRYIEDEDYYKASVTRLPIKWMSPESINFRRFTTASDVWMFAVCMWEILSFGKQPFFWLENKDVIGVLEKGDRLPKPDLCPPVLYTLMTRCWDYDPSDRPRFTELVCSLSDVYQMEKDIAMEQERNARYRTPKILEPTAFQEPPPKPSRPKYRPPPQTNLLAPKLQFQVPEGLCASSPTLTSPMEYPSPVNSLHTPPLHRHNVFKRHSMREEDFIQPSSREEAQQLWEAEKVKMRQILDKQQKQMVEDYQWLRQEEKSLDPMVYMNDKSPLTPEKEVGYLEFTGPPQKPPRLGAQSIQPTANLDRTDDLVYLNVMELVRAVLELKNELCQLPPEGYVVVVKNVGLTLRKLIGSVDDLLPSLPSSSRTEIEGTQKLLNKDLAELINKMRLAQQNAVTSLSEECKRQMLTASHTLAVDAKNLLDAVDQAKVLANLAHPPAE
* = called active by the depositor; . = no result given.

SMILES | CYP2C19 act | CYP2C9 act | CYP2C9 inhib | CYP2C19 inhib | PTK2B oligo ant
Cc1cc(OCc2nc(-c3ccc(NC(=O)c4cccnc4)cc3)no2)ccc1Cl | 0.9 | 0.8 | 23 | 5 | 0.52
CCS(=O)(=O)N1CCC(C(=O)OCC(=O)c2ccc(Br)cc2)CC1 | . | . | . | . | 0.89
Cc1ccc(C(=O)NC(=S)Nc2ccc(S(=O)(=O)N(C)c3ccccc3)cc2)cc1 | 1 | 0.9 | 5 | 5 | 1.4
CC1(C)Cc2noc(N)c2C(C)(C)N1O | . | . | . | . | 0.63
O=C(O)CSc1nnc(-c2ccccc2)o1 | 0.9 | 0.9 | 12 | 10 | 0.94
Oc1ccccc1C1=Nc2ccccc2N=C(c2cccs2)C1 | 0.8 | 0.6 | 38 | 23 | -1.1
CCn1nc(NC(=O)c2ccncc2)c2cc3cc(C)ccc3nc21 | . | . | . | . | -1.9
CCOC(=O)CC1=C(C(=O)OCC)C(c2ccc(OC)c(OC)c2)C(C#N)=C(N)O1 (stereo not drawn) | 0.3 | 0.1 | 87* | 74* | 0.22
N#Cc1nc(-c2ccccc2)oc1NCc1ccco1 | 0.9 | 0.3 | 74* | 13 | .
Cc1cc(N(CC(=O)O)S(C)(=O)=O)ccc1Br | 0.8 | 1.1 | -13 | 16 | -0.09
CCN(CC)CC(C)(C)NS(=O)(=O)c1ccc(Cl)cc1 | 0.6 | 1 | -2 | 38 | -0.67
CCC(=O)N1CCc2cc(S(=O)(=O)NC(CC(C)C)C(=O)N3CCc4ccccc43)ccc21 (stereo not drawn) | 0.5 | 0.8 | 24 | 52* | -0.5
C=C(C)C1CC=C(C)/C(=N/NC(=O)COc2cccc3ccccc23)C1 (stereo not drawn) | . | . | . | . | 0.6
S=C(NCCC(c1ccccc1)c1ccccc1)Nc1ccccc1Cl | 0.4 | 0.3 | 66* | 55* | 0.05
CCC(=O)Nc1ccc(N2CCN(C(=O)c3ccccc3C)CC2)cc1 | 1.1 | 0.9 | 9 | -5 | -0.06
Clc1cccc(Nc2c3c(nc4ncnn24)CCC3)c1 | 0.4 | 0.9 | 15 | 60* | 1.5
O=C(NNS(=O)(=O)c1ccc([N+](=O)[O-])cc1)c1cnn(-c2ccccc2)c1-n1cccc1 | . | . | . | . | 0.12
CCOCCCNCc1cccc(OC)c1 | 0.6 | 0.9 | 15 | 38 | 1.9
C=CCn1c(N)c(-c2nc3ccccc3n2C)sc1=S | 0.6 | 0.1 | 86* | 44 | 0.11
CC(Sc1nnc(-c2cccs2)n1-c1ccccc1)C(=O)NCc1ccc2c(c1)OCO2 (stereo not drawn) | 0.3 | 0.1 | 93* | 75* | -1.8
CCOc1cc(CNCCCN2CCOCC2)cc(Br)c1OCC(=O)Nc1cccc(C(F)(F)F)c1 | 0.9 | 0.9 | 9 | 12 | 0
COc1ccc(-c2noc(CCC(=O)NCCN3CCN(c4ccccc4F)CC3)n2)cc1 | 0.6 | 0.3 | 69* | 45 | 1.9
COC(=O)c1ccc(OC(=O)c2ccc(OCc3c(C)noc3C)c(OC)c2)cc1 | 1 | 0.9 | 12 | 1 | .
C/C(CC1CC(COCCC(C)C)OC1=O)=N\NC(N)=S (stereo not drawn) | 1 | 1.2 | -25 | -1 | 0.54
Cc1c(/C=N/n2cnnc2)c2ccccc2n1CCOc1ccccc1 | 0.2 | 0.5 | 45 | 79* | -0.28
SMILES | CYP2C19 act | CYP2C9 act | CYP2C9 inhib | CYP2C19 inhib | PTK2B oligo ant
Cc1cc(C)n2c(Nc3ccc4c(c3)OCCO4)c(-c3ccco3)nc2n1 | 0.7 | 0.4 | 62* | 31 | .
C=CCn1c(SCc2ccc(C#N)cc2)nnc1-c1cccc(Cl)c1 | 0 | 0.4 | 64* | 97* | -0.24
Cc1cccn2cc(CNC(=O)c3ccco3)nc12 | 0.9 | 0.7 | 29 | 15 | 0.82
COc1cccc(CN(C(=O)c2cc3ccccc3oc2=O)C2CC2)c1 | 0.2 | 2.4* | -136 | 79* | -0.56
CCn1c(SCc2nc(-c3ccc(OC)c(OC)c3)no2)nnc1-c1cccs1 | 0.8 | 0.7 | 29 | 23 | -0.08
CCOC(=O)N1CCN(C(=O)c2cn(CC)c3ccc(S(=O)(=O)N4CCCC4)cc3c2=O)CC1 | 1 | 0.8 | 22 | 1 | 0.2
CCn1c(=O)cc(SCC(=O)NCc2ccco2)c2ccccc21 | 0.8 | 1.7 | -74 | 19 | 0.06
Cn1c(N)c(C(=O)COC(=O)c2cccs2)c(=O)n(C)c1=O | 0.9 | 0.9 | 6 | 12 | -0.96
Cc1ccc(NC(=O)N2C(=O)C3(OCCO3)c3ccccc32)cc1 | 0.4 | 1 | -4 | 60* | 0.26
C=CCNC(=O)c1ccc2nccnc2c1 | . | . | . | . | 0.63
Cc1ccc(S(=O)(=O)NC(CC(=O)NC2CCCC2)c2ccco2)cc1 (stereo not drawn) | 0.4 | 0.7 | 33 | 58* | 0.27
CCc1cc2c(N3CCCCC3)ncnc2s1 | 0.1 | 0.3 | 65* | 87* | -0.65
O=S(=O)(NCc1cccs1)c1cccc(S(=O)(=O)N2CCCCC2)c1 | 0.5 | 0.8 | 21 | 52* | 0.61
CCOC(=O)C1CCN(C(=O)Nc2ccccc2Cl)CC1 | 0.4 | 0.9 | 5 | 65* | 0.6
OCCCc1nc2n(n1)C(c1cccs1)C=C(c1ccccc1)N2 (stereo not drawn) | 0.4 | 0 | 96* | 58* | .
CC(C)C(NS(=O)(=O)c1cccc2nsnc12)C(=O)N1CCn2c1nc1ccccc12 (stereo not drawn) | 0.5 | 0.8 | 23 | 48 | .
O=C(CSc1nnnn1-c1cccc(F)c1)Nc1nc2ccccc2s1 | . | . | . | . | 1
CC(=O)C1=C(O)C(=O)N(Cc2ccco2)C1c1ccc(F)cc1 (stereo not drawn) | 1.2 | 1 | -4 | -16 | -0.62
Cc1ccc2nc3c(cc(C(=O)NCCCn4ccnc4)n3C)c(=O)n2c1 | 0.1 | 0.1 | 90* | 89* | 1.2
Cc1cc(O)c(C(C)C)cc1N=C1CSC(=O)N1 | 1 | 0.6 | 38 | 3 | -0.08
CC1=C(C(=O)Nc2ccccc2Cl)C(c2ccc(N(C)C)cc2)NC(=O)N1 (stereo not drawn) | 1 | 1.1 | -14 | -2 | 0.8
O=C(Nc1ccccc1O)c1ccccc1O | 1.3 | 0.4 | 63* | -34 | -0.89
O=C(CSc1nnc2sc3ccccc3n12)N1CCN(c2ccccc2)CC1 | 0.9 | 2.8* | -178 | 9 | 1.1
Cc1nc2cc(NC(=O)COc3ccc(C#N)cc3)ccc2n1-c1ccccc1 | 0.8 | 0.6 | 38 | 23 | -0.87
CC(C)Oc1cc(O)c2c(=O)c(-c3ccc(O)cc3)coc2c1 | 1.1 | 0 | 96* | -9 | .
SMILES | CYP2C19 act | CYP2C9 act | CYP2C9 inhib | CYP2C19 inhib | PTK2B oligo ant
O=C(O)CSCC(=O)c1ccccc1 | 1 | 0.9 | 9 | -1 | 1.2
C=CCn1c(SCC(=O)N2CCN(c3ccc(F)cc3)CC2)nnc1-c1cccs1 | 0.3 | 0.7 | 30 | 65* | .
CCOCC(=O)NCc1ccc2c(c1)OCO2 | 0.8 | 1 | 3 | 22 | 0.25
O=S(=O)(c1ccc2c(c1)OCCO2)N1CCN(c2cccc(Cl)c2)CC1 | 0.1 | 0.4 | 58* | 89* | -3.9*
O=C(O)c1cccc(CSc2ncccn2)c1 | 1 | 1 | -4 | -4 | 0.76
CCOc1ccc(-n2ccnc2SCC(=O)NCc2ccc3c(c2)OCO3)cc1 | 0.2 | 0.4 | 64* | 81* | 2
O=c1[nH]nc(Sc2ncnc3sccc23)n1CCc1ccccc1 | 0.2 | 0.8 | 25 | 80* | -1.7
CCOC(=O)N1CCC(NC(=O)c2ccc3c(=O)n4c(nc3c2)CCCC4)CC1 | 1 | 0.7 | 29 | 2 | 0.75
